An excerpt weighted towards active compounds, which were near 1.4% of everything screened.
TSG101-PTAP inh: blocks PTAP/TSG101 interaction to inhibit HIV-1 budding | Q99816 | Fluorescence polarization, FITC-PTAP peptide / Tsg101 binding | Potency, µM (top dose mostly 115 µM), without a hit: top-dose activity change, negative = inhibition, usual class: inhibitors | 340,000 tested, under 10 active | AID 493005; active means well fitted inhibition curve with a large enough effect in the main read-out, with a control signal flat, not every such curve was filed as active; inconclusive means small, poorly fitted or top-dose-only effect, or effect the other way, or a change in a side signal; inactive means no such curve, though single readings can be large or run the other way; further: potency means the concentration at half of the fitted maximal effect; % of control where 0% means no effect
Target sequence (Q99816 whole entry, looked up): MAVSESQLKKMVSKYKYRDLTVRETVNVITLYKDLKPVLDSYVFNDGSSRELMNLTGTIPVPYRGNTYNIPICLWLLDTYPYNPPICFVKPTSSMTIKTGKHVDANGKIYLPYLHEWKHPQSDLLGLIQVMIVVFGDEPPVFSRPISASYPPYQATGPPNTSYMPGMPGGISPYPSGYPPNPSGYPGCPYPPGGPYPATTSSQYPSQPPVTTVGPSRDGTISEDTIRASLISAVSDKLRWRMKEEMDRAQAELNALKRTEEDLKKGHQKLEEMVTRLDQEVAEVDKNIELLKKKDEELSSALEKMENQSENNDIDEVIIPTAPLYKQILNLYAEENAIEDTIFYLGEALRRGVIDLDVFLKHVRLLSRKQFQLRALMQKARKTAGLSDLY
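FP read-out: FITC-PTAP peptide, 50 nM final, binding Tsg101 binding domain, 10 uM final; 20 min, r.t.; 10 mM HEPES pH 7.5, 0.15 M NaCl, 0.01% Tween 20, 3 mM EDTA, 0.1 mM TCEP.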
Vif-APOBEC3F blk: Vif-A3F binding inhibition; HeLa A3F-eYFP + Vif (tagged APOBEC3F with the HIV-1 protein that degrades it), YFP fluorescence increase; 0.2% of 390,000 active; Potency, µM (top dose mostly 46.1 µM), inactives show top-dose activity, negative = active; further: potency means the concentration at half of the fitted maximal effect; % of control where 0% means no effect; nearly all actives have a fitted effect of over 65% in size
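HeLa cells stably expressing Vif plus C-terminally eYFP-tagged A3F were seeded, incubated overnight at 37 deg C, dosed with compound, incubated overnight again at 37 deg C. Yellow fluorescence (Ex 488/Em 500-530) reported blocked Vif-mediated A3F-eYFP degradation.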
Akt phos inh: inhibitors of Akt phosphorylation. Neuro2A IGF-stimulated pAkt S473 HTRF, 20 min; active compounds read low. activity change, % for hits at 50 µM. 0.32% of 360,000 active. AID 651550; in the data active means activity change below about -80%; inconclusive means mostly about -51% to -80%; further: on the % scale 0 is the no-effect control and ±100 the full control effect
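Single-point screen (50 µM final compound) in Neuro2A cells stimulated 20 min with 6 nM IGF at 37 deg C. After lysis, Ser473-phosphorylated Akt read by HTRF (ex 330 nm, em 615/665 nm) as the 665/615 ratio.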
Vif-APOBEC3G blk: Vif-A3G binding inhibition | Q9HC16 | HeLa A3G-eYFP + Vif (tagged APOBEC3G with the HIV-1 protein that degrades it), YFP fluorescence, overnight | AID 602310 | 0.076% of 410,000 active | Potency, µM (doses to about 46.1 µM), for inactives: at the highest dose activity, negative = active, hits mostly inhibitors; further: potency means the concentration at half of the fitted maximal effect; on the % scale 0 is the no-effect control and ±100 the full control effect; nearly all actives have a fitted effect of over 60% in size
Target sequence (Q9HC16 whole entry, looked up): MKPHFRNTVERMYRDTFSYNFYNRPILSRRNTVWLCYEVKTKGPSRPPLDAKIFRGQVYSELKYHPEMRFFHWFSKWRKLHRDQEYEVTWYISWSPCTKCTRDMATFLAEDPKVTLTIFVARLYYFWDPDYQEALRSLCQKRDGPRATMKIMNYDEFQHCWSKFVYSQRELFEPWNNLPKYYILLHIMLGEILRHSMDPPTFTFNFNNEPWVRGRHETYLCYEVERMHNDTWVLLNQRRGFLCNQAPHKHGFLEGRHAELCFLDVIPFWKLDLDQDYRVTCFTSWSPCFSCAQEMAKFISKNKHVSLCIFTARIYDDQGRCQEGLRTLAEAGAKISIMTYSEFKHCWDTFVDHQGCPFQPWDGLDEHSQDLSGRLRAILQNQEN
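Read-out is eYFP fluorescence (Ex 488/Em 500-530) from Vif-expressing HeLa A3G-eYFP cells; more signal means A3G escaped Vif-mediated degradation. Cells plated overnight, compound pinned in, incubated overnight at 37 deg C.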
ASM inhibitor: inhibitors of human secretory acid sphingomyelinase. P17405. placental ASM, HMU-PC fluorogenic substrate, 60 min. Potency, µM (doses to about 57.5 µM), for the others: top-dose activity change, negative = inhibition, hits mostly inhibitors. 0.006% of 340,000 active; further: potency means the concentration at half of the fitted maximal effect
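qHTS format. ASM enzyme prepared from human placenta hydrolyses the fluorogenic substrate HMU-PC0 (9 uM final) over 60 min at 37 °C after a 10 min compound preincubation.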
ALOX12 inh: blocks human arachidonate 12S-lipoxygenase | AID 1671190 | Potency, µM (titrated, usually from 108 µM), for inactives: top-dose activity change, negative = inhibition, actives largely listed as inhibitors | 1.1% of 580,000 active | purified 12hLO, xylenol orange hydroperoxide absorbance | P18054; further: potency means the concentration at half of the fitted maximal effect; on the % scale 0 is the no-effect control and ±100 the full control effect
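Hydroperoxide product was detected by ferrous iron/xylenol orange as the 573 to 405 nm absorbance ratio. Arachidonic acid at 40 uM (final) was turned over for 30 min at room temperature by 150 nM human 12hLO, pH 7.0 Hepes buffer, after 15 min compound preincubation.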
Starred values were filed as active, the others as inactive; i = inactive; ? = inconclusive; . = no result given. Unless noted, the call rests on the fitted dose curve; in most records, active means well fitted curve in the direction sought with a large enough effect; inconclusive means small, poorly fitted or top-dose-only effect, or another doubt; inactive means no such curve, though single readings can be large; an effect the other way counts as inactive or inconclusive.

SMILES	TSG101-PTAP inh	Vif-APOBEC3F blk	Akt phos inh	Vif-APOBEC3G blk	ASM inhibitor	ALOX12 inh
CC/C(=N\NC(=S)Nc1ccc(OC)cc1)c1ccc(OC(F)F)cc1	-1%	-17%	i	-25%	-15%	35µM*
C=C(C)Cn1c(N2CCN(c3cccc(Cl)c3)CC2)nc2c1c(=O)[nH]c(=O)n2C	.	.	.	.	.	-22%
Cc1n[nH]c(C)c1N1C(=O)c2cccc3c(Br)ccc(c23)C1=O	-2%	-6%	-113%*	4%	-7%	0%
Cc1c(Cl)cccc1NC(=S)NCCc1ccc(C(F)(F)F)cc1	0%	-8%	i	2%	-4%	40µM*
CCOC(=O)c1ccc(NC(=S)NCCC2=CCCCC2)cc1	-1%	-25%	i	-8%	-4%	40µM*
CCN(CC(=O)Nc1c(F)cccc1F)C(=O)c1ccc2ccccc2n1	1%	-4%	i	-1%	7%	-1%
COc1ccc(OC)c(NC(=S)NCc2ccccc2OC)c1	-1%	-6%	i	-1%	1%	?
COc1ccc(OCCSC2=NCC(C)(C)CN2)cc1	.	.	.	.	.	35µM*
O=C(CSc1n[nH]c(-c2ccccc2)n1)c1cc(F)ccc1F	.	.	.	.	.	-20%
CC(=O)Nc1ccc(NS(=O)(=O)c2ccc3c(c2)oc(=O)n3C)cc1	-2%	-3%	i	-9%	-2%	8.9µM*
S=C1NC2(CCCCCC2)NN1c1ccccc1	.	.	.	.	.	1.4µM*
COCC(C)NC(=O)CSc1cc(C)c2cccc(C)c2n1 (stereo not drawn)	.	.	.	.	.	-13%
Cc1ccc(C(=O)N2CCN(c3ncccn3)CC2)c(C)c1	0%	-1%	i	2%	15%	-11%
CCc1ccc(-c2cc(C(F)(F)F)n3ncc(C(=O)NCc4cn(CC)nc4C)c3n2)s1	.	.	.	.	.	-8%
Cc1ccc(C)c(NC(=S)/C(=C(\[O-])c2ccc(OC(F)F)cc2)[n+]2ccccc2)c1	-2%	-3%	i	0%	0%	-10%
CSc1cc(/C=N/O)c(SC)s1	-1%	3%	-116%*	-8%	1%	0%
CCN(CC)c1ccc(/C=C2\SC(N)=NC2=O)cc1	?	?	i	8.9µM*	11%	3%
O=C(O)c1ccc(CSc2nnnn2-c2ccc(F)cc2)cc1	0%	-5%	i	6%	3%	-12%
c1ccc2c(c1)oc1c(NCCCN3CCOCC3)ncnc12	-1%	.	-109%*	0%	-2%	?
CCN(CC)C(=O)c1sc2nc(-c3cccs3)cc(-c3ccc(Cl)cc3)c2c1N	?	?	i	?	-1%	-16%
N#C/C(=C\c1ccc(N2CCOCC2)o1)c1ccccc1	15%	?	i	?	-20%	20µM*
C[n+]1cccc(C(=O)NCC2CCCO2)c1 (stereo not drawn)	3%	9%	i	-5%	4%	16µM*
Cc1cn2nc(C(=O)N3CCC(NC(=O)c4nccc5ccccc45)CC3)cc2c(=O)[nH]1	.	.	.	.	.	-1%
COc1ccc(-n2c(C)cc(/C=C3\C(=O)NN(c4ccccc4)C3=O)c2C)cc1	5%	15%	i	3%	-14%	1%
COc1ccc([C@H]2Cc3cc(O)cc(O)c3C(=O)O2)cc1O	-2%	0%	i	-9%	2%	22µM*
SMILES	TSG101-PTAP inh	Vif-APOBEC3F blk	Akt phos inh	Vif-APOBEC3G blk	ASM inhibitor	ALOX12 inh
COc1cccc(-c2nn(-c3ccccc3)c(OC(C)=O)c2-c2ccc(NC(=O)C3CCCC3)cc2)c1	.	.	.	.	.	-5%
COCCn1ccc2ccc(C(=O)NC3CCCc4c3[nH]c3ccccc43)cc21 (stereo not drawn)	.	.	.	.	.	40µM*
Cc1cccc(NC(=O)CCN2CCN(C/C=C/c3ccccc3)CC2)c1	0%	-11%	i	2%	7%	12%
CN1C(=O)N(c2cccc(Cl)c2)C(C)(O)CC1(C)C (stereo not drawn)	.	.	.	.	.	-3%
COc1ccc(C2=Nc3ccccc3N(C(=O)c3ccc(C)cc3)C2C(=O)Nc2c(C)cccc2C)cc1 (stereo not drawn)	.	.	i	.	.	0.79µM*
Cc1ccc(C(=O)O)cc1Nc1nc2ccccc2n2nnnc12	.	11µM*	.	-23%	.	?
COCCN1C(=O)c2n[nH]c(-c3ccco3)c2C1c1ccc(OC)c(OC)c1 (stereo not drawn)	.	.	.	.	.	-1%
COc1cc(/C=C/c2nc(C#N)c(NCc3ccc4c(c3)OCO4)o2)cc(OC)c1OC	.	.	.	.	.	-12%
Cc1ccc(-c2nc(N3CCOCC3)sc2C(=O)N2CCOCC2)cc1	0%	-8%	i	0%	3%	17%
O=C(c1ccc2c(c1)OCO2)N1CCC(c2nnc3n2CCNC3)CC1	.	.	.	.	.	10µM*
O=C(CN1CCN(c2cnn(-c3ccccc3)c(=O)c2Cl)CC1)Nc1ccc2c(c1)OCCCO2	.	.	.	.	.	5%
Cc1ccc(N(CC(=O)Nc2c(C)n(C)n(-c3ccccc3)c2=O)S(C)(=O)=O)cc1C	-4%	0%	-109%*	0%	2%	7%
Fc1ccc(OCCc2noc(C3CCCNC3)n2)cc1 (stereo not drawn)	.	.	.	.	.	-4%
Cc1cc(NC(=S)N(Cc2ccc(Br)cc2)Cc2ccc(C(=O)O)cc2)ccc1Cl	0%	-15%	i	-3%	3%	45µM*
O=C(/C=C/c1ccco1)N(Cc1cccs1)C1CC1	.	.	.	.	.	35µM*
CCOC(=O)c1ccc(NC(=S)NCCc2ccccc2F)cc1	0%	5%	i	-1%	-3%	40µM*
CNC(=S)N/N=C(\C)c1ccc(Cl)s1	-3%	7.9µM*	i	1%	.	?
O=C1N[C@H](CC(=O)N2CCN(c3ccc(C(F)(F)F)cn3)CC2)C(=O)Nc2ccccc21	.	.	.	.	.	-2%
CCCCn1nc(C(=O)NCc2ccccc2)c2ccccc2c1=O	.	.	.	.	.	6%
COCCNC(=O)c1cc(C)ccc1C	-6%	5%	i	-1%	1%	-9%
CN(C)c1ccc(C=Nc2ccccc2)cc1	-4%	3%	i	0%	-3%	16%
COc1ccc(NC(=O)Nc2c(NC3CCCCC3)c3ccccc3oc2=O)c(OC)c1	.	.	.	.	.	13%
O=C(/C=C/c1ccccc1)NC(=S)NNC(=O)c1cccnc1	-8%	-1%	i	-21%	0%	0%
COc1ccc(C/C(C)=N/NC(=S)Nc2ccc(C(C)C)cc2)cc1	-4%	4%	i	-2%	2%	?
CCC12CN3CC(CC)(CN(C1)C3c1ccc(OC(C)C)cc1)C2=O (stereo not drawn)	-9%	-5%	-112%*	-6%	-1%	0%
CCOc1ccc(C(=S)NC2CCCCC2)cc1OC	.	-2%	i	3%	-3%	22µM*
Cc1cccc(C)c1-n1cccc1/C=C1\SC(=S)N(c2cccc(C(=O)O)c2)C1=O	2%	?	i	-4%	-27%	45µM*

From PubChem BioAssay
